VDR inh: vitamin D3 receptor (human) inhibition; P11473; VDR-SRC2-3 peptide fluorescence polarization, 2 h; Potency, µM, for the others: max response, negative = inhibition, usual class: inhibitors; actives 0.93% (n = 400,000)
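Signal is fluorescence polarization, reporting how far test compounds block the interaction of VDR with the SRC2-3 coregulator peptide after a 2 h room-temperature incubation.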
PLK1 PBD block: PLK1 (human) polo-box domain binding inhibition; AID 720504; actives 2.8% (n = 360,000); P53350; Plk1 PBD binding of FITC phosphopeptide, fluorescence polarization; Potency, µM, for the others: max response, negative = inhibition, most hits filed as inhibitors; note: series mostly up to about 57 µM; nearly all actives have a fitted effect of over 65% in size
Target sequence (P53350 whole entry, looked up, the tested form may be a part): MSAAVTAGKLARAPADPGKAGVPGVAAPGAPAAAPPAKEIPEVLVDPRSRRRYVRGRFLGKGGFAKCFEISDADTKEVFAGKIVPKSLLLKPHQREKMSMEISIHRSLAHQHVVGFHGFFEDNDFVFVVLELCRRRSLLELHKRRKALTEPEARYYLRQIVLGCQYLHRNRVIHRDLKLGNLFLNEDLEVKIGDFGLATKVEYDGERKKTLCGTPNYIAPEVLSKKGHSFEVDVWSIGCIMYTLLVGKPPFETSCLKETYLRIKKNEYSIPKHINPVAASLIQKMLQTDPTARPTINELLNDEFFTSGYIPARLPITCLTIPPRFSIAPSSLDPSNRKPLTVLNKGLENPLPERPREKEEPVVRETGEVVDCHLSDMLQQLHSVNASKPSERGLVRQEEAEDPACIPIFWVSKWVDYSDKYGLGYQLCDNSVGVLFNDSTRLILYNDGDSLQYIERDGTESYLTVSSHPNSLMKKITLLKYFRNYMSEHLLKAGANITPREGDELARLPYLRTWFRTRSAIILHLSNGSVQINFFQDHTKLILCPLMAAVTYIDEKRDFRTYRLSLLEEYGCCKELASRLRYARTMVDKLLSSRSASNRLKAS
TDP1 block: inhibitors of human tyrosyl-DNA phosphodiesterase TDP1; Potency, µM (doses to about 130 µM), for inactives: at the highest dose activity change, negative = inhibition, hits mostly inhibitors; recombinant TDP1, AlphaScreen DNA substrate cleavage; actives 0.28% (n = 350,000); Q9NUW8; note: nearly all actives have a fitted effect of over 40% in size
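Enzyme-compound mixtures sat 15 min at room temperature, followed by a 5 min reaction with 15 nM final substrate and 10 min with AlphaScreen beads. Recombinant human Tdp1 was used at 1 nM final.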
KAT2A inh: blocks human GCN5L2 histone acetyltransferase; Potency, µM (highest dose often 58.9 µM), for inactives: top-dose activity change, negative = inhibition, actives largely listed as inhibitors; Q92830; GCN5L2 HAT assay, ThioGlo1 CoA-SH fluorescence; actives 0.21% (n = 390,000); AID 504327
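Enzyme at 20nM final was mixed with library compounds for 15 min at room temperature. Peptide H3(1-25) at 75uM, acetyl-CoA at 70uM and ThioGlo1 at 50uM were then added. Plates were read immediately and after 20 min (Ex340nm/Em540nm).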
TDP1 cell noCPT: qHTS for Inhibitors of human tyrosyl-DNA phosphodiesterase 1 (TDP1): qHTS in cells in absence of CPT; actives 15% (n = 420,000); Potency, µM (series often up to 46.2 µM), for inactives: at the highest dose activity change, negative = growth inhibition, usual class: inhibitors; AID 686978, 2013; DT40 Tdp1-/- hTDP1 cells, no CPT, ATP luminescence, 48 h; note: nearly all actives have a fitted effect of over 55% in size
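Luminescent ATP content (CellTiter-Glo) served as the growth readout. Knockout chicken DT40 cells expressing human TDP1 were exposed to compounds without camptothecin for a minimum 48 hr at 37 °C.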
DT40 TDP1 CPT: growth inhibition of DT40 Tdp1-/-;hTDP1 cells with camptothecin (screen for TDP1 inhibitors). chicken DT40 Tdp1-/-;hTDP1 cells + 20 nM CPT, ATP luminescence, 48 h. Potency, µM (series often up to 46.2 µM), for the others: at the top dose activity change, negative = growth inhibition, hits mostly inhibitors. actives 12% (n = 420,000); note: nearly all actives have a fitted effect of over 55% in size
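Chicken DT40 Tdp1-/- cells complemented with human TDP1, 400 cells/well, exposed to compounds plus 20 nM camptothecin for at least 48 h at 37 C; viability read as ATP content by CellTiter-Glo luminescence.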
* = called active by the depositor; ? = inconclusive; . = no result shown; [ ] = dose if it differs, or a comment. In the library only some 18% were active in any assay of this set; here they are far more common. Calls come from the whole dose curve; as a rule, active = well fitted curve in the direction sought with a large enough effect; inconclusive = small, poorly fitted or top-dose-only effect, or another doubt; inactive = no such curve, though single readings can be large; an effect the other way counts as inactive or inconclusive. % is set by controls: 0 for no effect and ±100 for the full control effect; potency is the fitted concentration of half-maximal effect.

SMILES	VDR inh	PLK1 PBD block	TDP1 block	KAT2A inh	TDP1 cell noCPT	DT40 TDP1 CPT
CCn1c(C(=O)NC2CCC(C)CC2)cc2sccc21 (stereo not drawn)	-10.2%	1.8%	6.0%	-0.7%	?	-20.2%
O=C(C/C=N\OCc1ccc(Cl)cc1Cl)Nc1ccccc1	17.1%	-17.1%	-10.3%	-16.2%	-12.3%	15.9%
CC1CN(N=Cc2ccc([N+](=O)[O-])o2)C(=N)O1 (stereo not drawn)	8.1%	-4.2%	.	.	18.4µM*	20.6µM*
COC(=O)C1=C(C(=O)OC)[C@@H]2N(C)c3ccc(OC)cc3[C@@]23C[C@@H](C(=O)OC)N(S(=O)(=O)c2ccc(Br)cc2)C3=N1	.	.	16.7%[12.3 µM]	.	.	.
NC(c1csc(Nc2cc(Oc3ccccc3)ncn2)n1)C1CCCCC1 (stereo not drawn)	.	5.8%	.	.	?	?
CN(C(=O)COC(=O)CCCN1C(=O)c2cccc3cccc(c23)C1=O)C1CCS(=O)(=O)C1 (stereo not drawn)	-17.7%	-11.3%	0.1%	1.6%	-14.8%	-10.2%
CN1CCN(c2nc(-c3ccco3)cc(C(F)(F)F)n2)CC1	11.4%	-10.6%	3.9%	-10.5%	-2.8%	-13.0%
CCCCc1ccccc1NC(=S)NC1CCCC1	2.1%	-13.0%	2.3%[56.1 µM]	-7.8%	18.4µM*	?
FC(F)(F)c1ccc(NC(=S)NCc2ccccc2)cc1	-22.2%	-19.5%	-5.0%	0.5%	?	14.6µM*
Cc1ccc(NC(=S)NNc2ncc(C(F)(F)F)cc2Cl)cc1	-24.2%	-22.8%	7.9%	23.2%	?	?
O=C(Nc1ccc2c(c1)[C@@H]1C[C@@H](CC(=O)N3CCOCC3)O[C@@H](CO)[C@@H]1O2)NC1CCCC1	.	2.4%	.	.	3.3%	4.6%
COC(=O)c1ccc2nc(-c3ccc(C)cc3)c(Cc3cccc(Cl)c3)n2c1	.	3.1%	.	.	16.4µM*	16.4µM*
Cc1noc2ncnc(N3CCCC(C(=O)NCCC(C)C)C3)c12 (stereo not drawn)	10.0%	.	-3.2%	-10.7%	7.31µM*	8.2µM*
O=C(NCCc1csc2nc(-c3cccc(F)c3)nn12)c1ccc(Br)o1	14.0%	.	1.8%	17.9%	?	?
COc1ccc(NC(=O)c2cc3c(-c4ccc(OC)c(OC)c4)nn(C)c3s2)cc1OC	20.5%	0.9%	7.6%	-19.8%	20.6µM*	18.4µM*
Cc1cccc(-c2noc(CCC(=O)NCc3ccco3)n2)c1	3.5%	-8.1%	3.4%	0.8%	-16.1%	?
CN(C)N1C(N)=C(C#N)C(c2cccc3ccccc23)C2=C1CC(c1ccccc1)CC2=O (stereo not drawn)	-24.1%	-1.7%	0.0%	-10.5%	7.31µM*	8.2µM*
Cc1cc2nc(C3CCCCC3)c(Cc3cccc(F)c3)n2c(C)c1Br	.	-1.8%	.	.	?	16.4µM*
[N-]=[N+]=CC(=O)c1ccnc(C(=O)C=[N+]=[N-])c1	-9.6%	26.7µM*	4.8%	-1.6%	?	?
